Reference: PubChem BioAssay AID1159580 (chemical genetic matrix, 2015)
Out of some 5,500 compounds screened, about 2,000 (36%) were called active. About 18% were inconclusive and are not listed. No stated cut-off is given here; in the data, active means normalized growth mostly below about 0.91 (no sharp cut-off); inconclusive means no clear call, values can overlap the other calls; inactive means mostly above about 0.92. The list shows a part of the results.

Assay: chemical genetic growth profiling, strain panel (AID 1159580);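 further: tested at 20 µM; growth read once vehicle control cultures reached saturation at 30 °C; 1 = growth at the plate median or of vehicle wells; lower values mean less growth of the strain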
Details: S. cerevisiae deletion strains, growth OD

Measured: normalized growth

CCOC(=O)C(=O)C1(C(=O)OCC)Oc2cc(OC)cc(OC)c2C(=O)C1c1ccccc1 (stereo not given)
inactive: locus YAL021C, strain ccr4, hits give low values 0.981 | locus YAL026C, strain drs2, hits give low values 0.96 | locus YAL030W, strain snc1, hits give low values 0.96 | locus YBL061C, strain skt5, hits give low values 0.951 | locus YBR009C, strain hhf1, hits give low values 0.908 | locus YBR023C, strain chs3, hits give low values 0.954 | locus YBR171W, strain sec66, hits give low values 0.939 | locus YBR229C, strain ROT2, hits give low values 0.986 | locus YBR231C, strain swc5, hits give low values 0.961 | locus YBR279W, strain paf1, hits give low values 0.965 | locus YCL011C, strain gbp2, hits give low values 0.925 | locus YCL016C, strain dcc1, hits give low values 0.972 | locus YCL029C, strain bik1, hits give low values 0.989 | locus YCL061C, strain MRC1, hits give low values 0.938 | locus YCL069W, strain vba3, hits give low values 0.96 | locus YCR088W, strain abp1, hits give low values 0.967 | locus YDL005C, strain med2, hits give low values 0.961 | locus YDL035C, strain GPR1, hits give low values 0.967 | locus YDL040C, strain nat1, hits give low values 0.961 | locus YDL074C, strain BRE1, hits give low values 0.913 | locus YDL101C, strain DUN1, hits give low values 0.959 | locus YDL185W, strain tfp1, hits give low values 0.969 | locus YDL192W, strain arf1, hits give low values 0.945 | locus YDR001C, strain nth1, hits give low values 0.947 | locus YDR069C, strain doa4, hits give low values 0.967 | locus YDR101C, strain arx1, hits give low values 0.955 | locus YDR137W, strain rgp1, hits give low values 0.904 | locus YDR159W, strain sac3, hits give low values 0.928 | locus YDR162C, strain NBP2, hits give low values 0.987 | locus YDR195W, strain ref2 1.01 | locus YDR297W, strain sur2, hits give low values 0.949 | locus YDR318W, strain mcm21, hits give low values 0.936 | locus YDR334W, strain swr1, hits give low values 0.965 | locus YDR335W, strain msn5, hits give low values 0.971 | locus YDR388W, hits give low values 0.968 | locus YDR392W, strain spt3, hits give low values 0.767 | locus YDR502C, strain sam2, hits give low values 0.928 | locus YEL003W, strain gim4, hits give low values 0.948 | locus YEL037C, strain rad23, hits give low values 0.964 | locus YEL061C, strain CIN8 (second series), hits give low values 0.929 | locus YEL061C, strain CIN8, hits give low values 0.99 | locus YER015W, strain faa2, hits give low values 0.952 | locus YER016W, strain bim1, hits give low values 0.976 | locus YER110C, hits give low values 0.953 | locus YER111C, strain swi4, hits give low values 0.946 | locus YER155C, strain BEM2 (second series), hits give low values 0.875 | locus YER155C, strain BEM2, hits give low values 0.966 | locus YER167W, strain BCK2, hits give low values 0.97 | locus YFR010W, strain ubp6, hits give low values 0.956 | locus YGL078C, strain dbp3, hits give low values 0.938 | locus YGL086W, strain mad1, hits give low values 0.942 | locus YGL173C, strain kem1, hits give low values 0.947 | locus YGL227W, strain vid30, hits give low values 0.926 | locus YGL240W, strain doc1, hits give low values 0.911 | locus YGL248W, strain PDE1, hits give low values 0.945 | locus YGL253W, strain hxk2, hits give low values 0.972 | locus YGR135W, strain pre9, hits give low values 0.915 | locus YGR252W, strain gcn5, hits give low values 0.791 | locus YHR013C, strain ard1, hits give low values 0.95 | locus YHR027C, strain rpn1, hits give low values 0.987 | locus YHR030C, strain SLT2, hits give low values 0.993 | locus YHR079C, strain IRE1 (second series), hits give low values 0.961 | locus YHR094C, strain hxt1, hits give low values 0.951 | locus YHR129C, strain ARP1, hits give low values 0.966 | locus YHR142W, strain chs7, hits give low values 0.95 | locus YHR200W, strain rpn10, hits give low values 0.942 | locus YIL066C, strain RNR3, hits give low values 0.983 | locus YIL073C, strain SPO22, hits give low values 0.929 | locus YIL125W, strain kgd1, hits give low values 0.971 | locus YIR030C, strain dcg1, hits give low values 0.962 | locus YJL092W, strain hpr5, hits give low values 0.941 | locus YJL095W, strain BCK1 (second series), hits give low values 0.973 | locus YJL095W, strain BCK1, hits give low values 0.907 | locus YJL115W, strain asf1, hits give low values 0.979 | locus YJL134W, strain LCB3, hits give low values 0.989 | locus YJL154C, strain vps35, hits give low values 0.968 | locus YJL164C, strain tpk1, hits give low values 0.95 | locus YJL166W, strain qcr8, hits give low values 0.926 | locus YJL168C, strain set2, hits give low values 0.966 | locus YJL187C, strain SWE1 (second series), hits give low values 0.948 | locus YJL187C, strain SWE1, hits give low values 0.953 | locus YJR043C, strain POL32, hits give low values 0.998 | locus YKL009W, strain mrt4, hits give low values 0.899 | locus YKL068W, hits give low values 0.955 | locus YKL085W, strain MDH1 (second series), hits give low values 0.959 | locus YKL085W, strain MDH1, hits give low values 0.959 | locus YKL160W, strain elf1, hits give low values 0.966 | locus YKL190W, strain CNB1, hits give low values 0.989 | locus YKR001C, strain vps1, hits give low values 0.958 | locus YKR026C, strain gcn3, hits give low values 0.932 | locus YLL001W, strain dnm1, hits give low values 0.964 | locus YLL026W, hits give low values 0.969 | locus YLL041C, strain sdh2, hits give low values 0.966 | locus YLR027C, strain aat2, hits give low values 0.95 | locus YLR039C, strain RIC1, hits give low values 0.983 | locus YLR058C, strain SHM2, hits give low values 0.959 | locus YLR102C, strain apc9, hits give low values 0.962 | locus YLR221C, strain rsa3, hits give low values 0.91 | locus YLR258W, strain gsy2, hits give low values 0.959 | locus YLR262C, strain YPT6 (second series), hits give low values 0.906 | locus YLR262C, strain YPT6, hits give low values 0.978 | locus YLR268W, strain sec22, hits give low values 0.955 | locus YLR320W, strain mms22, hits give low values 0.889 | locus YLR342W, strain FKS1, hits give low values 0.919 | locus YLR357W, strain rsc2, hits give low values 0.916 | locus YLR370C, strain arc18, hits give low values 0.938 | locus YLR371W, strain rom2, hits give low values 0.962 | locus YLR384C, strain iki3, hits give low values 0.95 | locus YML016C, strain PPZ1, hits give low values 0.989 | locus YML032C, strain rad52, hits give low values 0.961 | locus YML120C, strain ndi1, hits give low values 0.919 | locus YML124C, strain tub3, hits give low values 0.94 | locus YMR058W, strain fet3, hits give low values 0.946 | locus YMR078C, strain ctf18, hits give low values 0.94 | locus YMR125W, strain sto1, hits give low values 0.979 | locus YMR129W, hits give low values 0.936 | locus YMR205C, strain PFK2, hits give low values 0.877 | locus YMR223W, strain ubp8, hits give low values 0.949 | locus YMR231W, strain pep5, hits give low values 0.988 | locus YMR307W, strain GAS1, hits give low values 0.949 | locus YNL067W, strain RPL9B, hits give low values 0.965 | locus YNL153C, strain GIM3, hits give low values 0.986 | locus YNL209W, strain ssb2, hits give low values 0.972 | locus YNL233W, strain BNI4, hits give low values 0.917 | locus YNL248C, strain rpa49, hits give low values 0.986 | locus YNL250W, strain rad50, hits give low values 0.96 | locus YNL271C, strain bni1, hits give low values 0.976 | locus YNL298W, strain CLA4, hits give low values 0.965 | locus YNL322C, strain KRE1 (second series), hits give low values 0.948 | locus YNL322C, strain KRE1, hits give low values 0.983 | locus YNR049C, strain mso1, hits give low values 0.966 | locus YNR052C, strain pop2, hits give low values 0.985 | locus YOL012C, strain htz1 1.05 | locus YOL147C, strain pex11, hits give low values 0.94 | locus YOR001W, strain rrp6, hits give low values 0.987 | locus YOR061W, strain CKA2, hits give low values 1 | locus YOR069W, strain VPS5, hits give low values 0.979 | locus YOR070C, strain gyp1, hits give low values 0.968 | locus YOR080W, strain dia2, hits give low values 0.965 | locus YOR083W, strain WHI5, hits give low values 0.956 | locus YOR106W, strain vam3, hits give low values 0.974 | locus YOR136W, strain idh2, hits give low values 0.962 | locus YOR144C, strain elg1, hits give low values 0.959 | locus YOR184W, strain ser1, hits give low values 0.876 | locus YOR265W, strain rbl2, hits give low values 0.964 | locus YOR270C, strain vph1, hits give low values 0.878 | locus YOR316C, strain cot1, hits give low values 0.963 | locus YPL051W, strain arl3, hits give low values 0.984 | locus YPL078C, strain atp4, hits give low values 0.964 | locus YPL106C, strain sse1, hits give low values 0.943 | locus YPL240C, strain hsp82, hits give low values 0.968 | locus YPR119W, strain clb2, hits give low values 0.946 | locus YPR141C, strain kar3, hits give low values 0.951 | locus YPR163C, strain tif3, hits give low values 0.97 | locus YPR167C, strain met16, hits give low values 0.929 | strain wtn01, hits give low values 0.945
active: locus YBR021W, strain FUR4, hits give low values 0.818 | locus YGL167C, strain pmr1, hits give low values 0.911 | locus YJL129C, strain trk1, hits give low values 0.862 | locus YKR091W, strain srl3, hits give low values 0.929 | locus YLR330W, strain CHS5, hits give low values 0.906 | locus YLR418C, strain cdc73, hits give low values 0.804 | locus YNL071W, strain lat1, hits give low values 0.915 | locus YNL307C, strain MCK1, hits give low values 0.888 | locus YOR290C, strain snf2, hits give low values 0.863
